The record followed here is PubChem BioAssay (EPA / NIEHS).

Test [1] concerns the target human Adrenergic, Beta 3 Receptor (Adrb3), ADRB3 (gene 155) (UniProt P13945). Put plainly: NVS_GPCR_hAdrb3: NovaScreen (NVS) G Protein-Coupled Receptor Assay for human Adrenergic, Beta 3 Receptor (Adrb3) (AID 2283262). A digest of the protocol: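 A cell-free filter binding assay read by scintillation counting, with displacement of a specific radioligand measured after 1 hour. The receptor source was SK-N-MC extracts (cells pretreated with isoproterenol and 8-bromo-cAMP). Compounds were first tested at 25 uM in duplicate and then in concentration series.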

The target in test [2] is Muscarinic acetylcholine receptor M3 (Homo sapiens) (UniProt P20309). Briefly: NVS_GPCR_hM3: NovaScreen (NVS) G Protein-Coupled Receptor Assay for human Muscarinic, M3 Receptor (AID 2283272). A digest of the protocol: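 Radioligand displacement binding on human M3 receptor in CHO-derived membranes, 1 h incubation, filter-based scintillation counting. Primary screen in duplicate at 25 uM; actives followed up in concentration series; loss of signal versus DMSO.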

The target in test [3] is Muscarinic acetylcholine receptor M2 (Homo sapiens) (UniProt P08172). Put plainly: NVS_GPCR_hM2: NovaScreen (NVS) G Protein-Coupled Receptor Assay for human Muscarinic, M2 Receptor (AID 2283273). A digest of the protocol: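 Filter-based radiodetection read bound radioligand 1 h after dosing CHO-derived membrane protein. Single-concentration duplicates (25 uM) first, then concentration-response for actives; signal loss versus DMSO scored.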

The target of test [4] is human Muscarinic, M4 Receptor, CHRM4 (gene 1132) (UniProt P08173). Briefly: NVS_GPCR_hM4: NovaScreen (NVS) G Protein-Coupled Receptor Assay for human Muscarinic, M4 Receptor (AID 2283274). In outline:
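Filter-based scintillation counting of radioligand bound to CHO-expressed human M4 preparations after 1 h; loss of signal fitted versus DMSO. Initial duplicate testing at 25 uM, concentration-response follow-up for actives.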

Test [5] concerns the target human Adrenergic, Alpha 2c Receptor (Adra2C), ADRA2C (gene 152) (UniProt P18825). Put plainly: NVS_GPCR_hAdra2C: NovaScreen (NVS) G Protein-Coupled Receptor Assay for human Adrenergic, Alpha 2c Receptor (Adra2C) (AID 2283259). In outline:
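Screened first in duplicate at 25 uM, with actives then run as concentration series. Membranes from Sf9 cells were exposed for 1 h, and displacement of radioligand was counted after filtration, using DMSO as baseline.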

Test [6] deals with D(1A) dopamine receptor (Homo sapiens) (UniProt P21728). Briefly: NVS_GPCR_hDRD1: NovaScreen (NVS) G Protein-Coupled Receptor Assay for human Dopamine Receptor D1 (DRD1) (AID 2283269). In outline: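 Cell-free competition with radioligand, filter-trapped and scintillation-counted 1 h post-dose, using HEK293-derived human D1 preparation. Duplicate single-point testing at 25 uM first, then concentration series for actives; DMSO served as baseline, loss-of-signal scored.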

In test [7] the target is human Adrenergic, Beta 1 Receptor (Adrb1), ADRB1 (gene 153) (UniProt P08588). Briefly: NVS_GPCR_hAdrb1: NovaScreen (NVS) G Protein-Coupled Receptor Assay for human Adrenergic, Beta 1 Receptor (Adrb1) (AID 2283258). A digest of the protocol: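 Membranes/protein extracted from human neuroepithelioma cells, radioligand competition binding read by filtration and scintillation 2 h post-dose. Single 25 uM duplicate screen, then concentration-response follow-up; DMSO as negative control.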

Test [8] concerns the target human Neurokinin, NK2 Receptor, TACR2 (gene 6865) (UniProt P21452). Put plainly: NVS_GPCR_hNK2: NovaScreen (NVS) G Protein-Coupled Receptor Assay for human Neurokinin, NK2 Receptor (AID 2283278).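 Further: actives reduce bound radioligand signal relative to DMSO baseline.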 In outline: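 Cell-free radioligand binding using receptor protein extracted from CHO cells; readings taken 4 hours after chemical dosing by filter-based scintillation counting. Primary screen ran single concentration (25 uM) in duplicate; actives followed up in concentration series, loss-of-signal versus DMSO baseline.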

Test [9] deals with human Endothelin Receptor Type A (ETA), EDNRA (gene 1909) (UniProt P25101). Put plainly: NVS_GPCR_hETA: NovaScreen (NVS) G Protein-Coupled Receptor Assay for human Endothelin Receptor Type A (ETA) (AID 2283265). A digest of the protocol: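 Binding of radioligand to membrane protein extracted from SH-SY5Y cells was read by filtration and scintillation after 3 h. Compounds were screened at 25 uM in duplicate, with hits followed up in singleton concentration series to 50 uM.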

Test [10] has as its target human Endothelin Receptor Type B (ETB), EDNRB (gene 1910) (UniProt P24530). Briefly: NVS_GPCR_hETB: NovaScreen (NVS) G Protein-Coupled Receptor Assay for human Endothelin Receptor Type B (ETB) (AID 2283267). A digest of the protocol:
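Filter-based scintillation readout of radioligand displacement, 4 h, using membranes from human astrocytoma cells. Actives from a 25 uM duplicate screen were retested in concentration-response (top 50 uM) relative to DMSO baseline.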

Test [11] has as its target Neuropeptide Y receptor type 2 (Homo sapiens) (UniProt P49146). Put plainly: NVS_GPCR_hNPY2: NovaScreen (NVS) G Protein-Coupled Receptor Assay for human Neuropeptide Receptor Y2 (NPY2) (AID 2283277). In outline:
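Chemicals were first tested in duplicate at 25 uM, then actives in singleton concentration series to 50 uM. Tracer binding to SK-N-MC-derived protein measured cell-free after 1 h via filter scintillation; signal loss relative to DMSO.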

The target in test [12] is human Dopamine Receptor D4.4 (DRD4.4), DRD4 (gene 1815) (UniProt P21917). Put plainly: NVS_GPCR_hDRD4.4: NovaScreen (NVS) G Protein-Coupled Receptor Assay for human Dopamine Receptor D4.4 (DRD4.4) (AID 2283264). A digest of the protocol:
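Filter-binding assay with a tritiated or iodinated ligand, cell-free receptor prepared from CHO, 1 hour. Loss of bound radioactivity versus DMSO; single 25 uM duplicate screen, then concentration-response for actives.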

Test [13] concerns the target Beta-2 adrenergic receptor (Homo sapiens) (UniProt P07550). Briefly: NVS_GPCR_hAdrb2: NovaScreen (NVS) G Protein-Coupled Receptor Assay for human Adrenergic, Beta 2 Receptor (Adrb2) (AID 2283261). A digest of the protocol: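 Compounds screened in duplicate at 25 uM, then actives in concentration series. Human beta-2 receptor from CHO material, cell-free; radioligand displacement after 1 h measured by filtration and scintillation against DMSO baseline.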

The target in test [14] is human Dopamine Receptor D2 (DRD2), DRD2 (gene 1813) (UniProt P14416). Briefly: NVS_GPCR_hDRD2s: NovaScreen (NVS) G Protein-Coupled Receptor Assay for human Dopamine Receptor D2 (DRD2) (AID 2283266). A digest of the protocol: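 Test compound (25 uM, duplicate in the primary screen; concentration series at follow-up) competed with radioligand for human DRD2 in CHO-derived membrane protein. Filter-based scintillation counting was done 1.5 hours after dosing, with loss of signal analysed against DMSO.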

The target in test [15] is human Histamine 1 Receptor (H1), HRH1 (gene 3269) (UniProt P35367). Put plainly: NVS_GPCR_hH1: NovaScreen (NVS) G Protein-Coupled Receptor Assay for human Histamine 1 Receptor (H1) (AID 2283268). In outline: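 Filter-based scintillation detection of radioligand binding to human H1, 1 h incubation; chemicals screened in duplicate at 25 uM, then concentration-response; signal loss relative to DMSO taken as activity.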

For test [16], the target named is human Leukotriene B4 Receptor 1 (LTB4-BLT1), LTB4R (gene 1241) (UniProt Q15722). Put plainly: NVS_GPCR_hLTB4_BLT1: NovaScreen (NVS) G Protein-Coupled Receptor Assay for human Leukotriene B4 Receptor 1 (LTB4-BLT1) (AID 2283271). In outline:
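Cell-free human neutrophil receptor preparation, 1 h exposure, radioligand binding read by filter scintillation counting. Single 25 uM duplicate screen, then concentration series topping at 50 uM; binding loss scored against DMSO baseline.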

In test [17] the target is Muscarinic acetylcholine receptor M5 (Homo sapiens) (UniProt P08912). Briefly: NVS_GPCR_hM5: NovaScreen (NVS) G Protein-Coupled Receptor Assay for human Muscarinic, M5 Receptor (AID 2283275). In outline:
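Chemicals passing a primary duplicate screen at 25 uM were run as singleton concentration series, maximum 50 uM. Displacement of a specific radioligand from CHO-extracted receptor was read by filter scintillation after 1 h, relative to DMSO.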

The target in test [18] is Type-1 angiotensin II receptor (Homo sapiens) (UniProt P30556). Briefly: NVS_GPCR_hAT1: NovaScreen (NVS) G Protein-Coupled Receptor Assay for human Angiotensin II receptor type 1 (AT1) (AID 2283263). A digest of the protocol: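 Hits from a 25 uM duplicate screen (threshold e.g. 30% inhibition) were run in concentration-response with 50 uM top concentration. Displacement of specific radioligand from KAN-TS membrane preparations measured after 3 h by filter scintillation, DMSO as baseline.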

The target of test [19] is Muscarinic acetylcholine receptor M1 (Homo sapiens) (UniProt P11229). Briefly: NVS_GPCR_hM1: NovaScreen (NVS) G Protein-Coupled Receptor Assay for human Muscarinic, M1 Receptor (AID 2283270). In outline:
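Actives from a duplicate 25 uM single-point screen were retested in concentration series. Binding measured as displacement of a radioligand from CHO-derived receptor preparation, 1 h incubation, filtration and scintillation counting, analysed as signal loss against DMSO.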

Results filed as inconclusive are left out. Calls of active or inactive are those of the source. How the source made its calls: active means hit-call score of the fitted dose curve at least 0.9, where 1 is the maximum; inconclusive means response in the unintended direction; inactive means score below 0.9.

Chain of human Dopamine Receptor D4.4 (DRD4.4), DRD4 (gene 1815) (P21917 whole entry, looked up): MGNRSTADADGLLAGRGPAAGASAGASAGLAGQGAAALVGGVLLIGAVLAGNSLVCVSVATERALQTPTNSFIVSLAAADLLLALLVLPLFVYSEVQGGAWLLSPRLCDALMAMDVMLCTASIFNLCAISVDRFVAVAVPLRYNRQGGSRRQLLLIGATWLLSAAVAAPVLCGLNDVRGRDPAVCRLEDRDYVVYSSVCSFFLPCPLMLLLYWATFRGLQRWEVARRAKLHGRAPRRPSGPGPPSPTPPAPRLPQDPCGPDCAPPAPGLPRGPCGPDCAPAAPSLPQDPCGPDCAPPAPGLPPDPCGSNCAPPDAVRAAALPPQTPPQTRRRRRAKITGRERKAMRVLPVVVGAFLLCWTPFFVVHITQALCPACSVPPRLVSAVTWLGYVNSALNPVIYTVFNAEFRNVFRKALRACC
Chain of human Muscarinic, M4 Receptor, CHRM4 (gene 1132) (P08173 whole entry, looked up): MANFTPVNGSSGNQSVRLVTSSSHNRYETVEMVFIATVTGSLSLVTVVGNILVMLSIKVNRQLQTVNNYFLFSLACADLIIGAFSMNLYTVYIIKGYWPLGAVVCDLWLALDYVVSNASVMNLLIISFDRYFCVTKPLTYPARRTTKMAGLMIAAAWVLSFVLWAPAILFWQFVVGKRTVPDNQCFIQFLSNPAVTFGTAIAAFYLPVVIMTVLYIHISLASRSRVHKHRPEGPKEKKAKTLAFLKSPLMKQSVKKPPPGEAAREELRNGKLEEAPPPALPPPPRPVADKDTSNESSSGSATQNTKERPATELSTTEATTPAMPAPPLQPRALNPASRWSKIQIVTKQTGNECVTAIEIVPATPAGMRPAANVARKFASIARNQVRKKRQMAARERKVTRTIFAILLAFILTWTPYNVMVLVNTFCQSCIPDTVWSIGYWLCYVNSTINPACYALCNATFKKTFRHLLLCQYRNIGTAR
Chain of Neuropeptide Y receptor type 2 (Homo sapiens) (P49146 whole entry, looked up): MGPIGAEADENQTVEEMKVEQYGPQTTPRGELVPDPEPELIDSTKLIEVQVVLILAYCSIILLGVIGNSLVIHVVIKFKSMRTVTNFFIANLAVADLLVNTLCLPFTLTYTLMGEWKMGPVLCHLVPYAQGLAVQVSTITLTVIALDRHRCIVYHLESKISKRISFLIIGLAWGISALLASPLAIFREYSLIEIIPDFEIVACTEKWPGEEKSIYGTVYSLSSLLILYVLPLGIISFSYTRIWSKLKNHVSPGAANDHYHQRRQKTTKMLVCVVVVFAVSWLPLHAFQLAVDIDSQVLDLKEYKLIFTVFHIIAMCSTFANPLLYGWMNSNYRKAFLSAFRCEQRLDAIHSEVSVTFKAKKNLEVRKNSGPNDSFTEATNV
Chain of human Neurokinin, NK2 Receptor, TACR2 (gene 6865) (P21452 whole entry, looked up): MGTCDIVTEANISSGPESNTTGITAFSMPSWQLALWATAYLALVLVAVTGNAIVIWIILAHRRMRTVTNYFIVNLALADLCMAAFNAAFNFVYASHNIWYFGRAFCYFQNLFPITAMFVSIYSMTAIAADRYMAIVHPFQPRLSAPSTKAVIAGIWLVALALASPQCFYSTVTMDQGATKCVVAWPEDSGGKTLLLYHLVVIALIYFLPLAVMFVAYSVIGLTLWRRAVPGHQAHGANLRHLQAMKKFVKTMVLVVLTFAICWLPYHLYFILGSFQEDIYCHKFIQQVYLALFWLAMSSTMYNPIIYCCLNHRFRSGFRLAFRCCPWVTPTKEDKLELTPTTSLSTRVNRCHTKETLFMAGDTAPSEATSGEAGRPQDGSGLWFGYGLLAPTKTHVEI
Chain of Muscarinic acetylcholine receptor M2 (Homo sapiens) (P08172 whole entry, looked up): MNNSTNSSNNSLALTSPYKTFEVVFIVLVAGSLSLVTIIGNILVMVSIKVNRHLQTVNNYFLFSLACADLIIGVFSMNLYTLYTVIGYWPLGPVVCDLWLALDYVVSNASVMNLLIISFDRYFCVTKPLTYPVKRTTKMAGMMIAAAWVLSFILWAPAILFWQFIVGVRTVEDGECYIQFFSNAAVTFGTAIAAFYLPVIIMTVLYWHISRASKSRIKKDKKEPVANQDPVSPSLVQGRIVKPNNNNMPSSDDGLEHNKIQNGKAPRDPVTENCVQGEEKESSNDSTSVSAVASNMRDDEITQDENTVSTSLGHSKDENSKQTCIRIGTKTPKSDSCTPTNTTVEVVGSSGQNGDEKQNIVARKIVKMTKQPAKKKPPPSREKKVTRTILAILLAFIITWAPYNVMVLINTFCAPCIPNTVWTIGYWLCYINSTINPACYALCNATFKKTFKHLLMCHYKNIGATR
Chain of Muscarinic acetylcholine receptor M3 (Homo sapiens) (P20309 whole entry, looked up): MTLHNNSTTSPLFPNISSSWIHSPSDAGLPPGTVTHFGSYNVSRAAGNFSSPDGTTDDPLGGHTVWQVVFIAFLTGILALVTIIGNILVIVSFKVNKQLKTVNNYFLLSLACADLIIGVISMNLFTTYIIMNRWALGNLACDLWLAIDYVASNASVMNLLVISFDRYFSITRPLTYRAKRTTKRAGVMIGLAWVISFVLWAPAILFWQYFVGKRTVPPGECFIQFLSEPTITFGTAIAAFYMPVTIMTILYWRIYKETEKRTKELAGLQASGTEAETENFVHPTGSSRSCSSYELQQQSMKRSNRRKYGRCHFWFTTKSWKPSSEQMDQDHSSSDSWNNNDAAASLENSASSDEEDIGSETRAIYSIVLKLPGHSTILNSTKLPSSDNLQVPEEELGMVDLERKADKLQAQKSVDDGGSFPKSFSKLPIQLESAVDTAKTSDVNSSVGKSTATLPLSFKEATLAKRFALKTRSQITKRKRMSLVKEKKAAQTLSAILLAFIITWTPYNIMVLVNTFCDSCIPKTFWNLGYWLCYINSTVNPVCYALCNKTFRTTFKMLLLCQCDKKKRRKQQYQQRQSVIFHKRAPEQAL
Chain of human Adrenergic, Alpha 2c Receptor (Adra2C), ADRA2C (gene 152) (P18825 whole entry, looked up): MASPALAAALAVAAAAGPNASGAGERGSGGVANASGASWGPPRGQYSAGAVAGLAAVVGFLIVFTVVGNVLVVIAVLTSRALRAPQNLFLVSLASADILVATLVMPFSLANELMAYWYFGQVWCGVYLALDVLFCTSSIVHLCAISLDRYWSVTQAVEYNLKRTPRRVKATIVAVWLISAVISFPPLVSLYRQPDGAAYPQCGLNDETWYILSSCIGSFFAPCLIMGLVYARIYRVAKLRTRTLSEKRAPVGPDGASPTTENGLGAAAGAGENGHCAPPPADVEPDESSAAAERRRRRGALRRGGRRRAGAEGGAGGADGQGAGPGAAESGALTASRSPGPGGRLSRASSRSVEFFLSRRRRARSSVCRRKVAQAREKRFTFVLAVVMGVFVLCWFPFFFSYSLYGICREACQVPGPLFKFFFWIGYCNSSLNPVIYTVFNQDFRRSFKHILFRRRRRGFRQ
Chain of D(1A) dopamine receptor (Homo sapiens) (P21728 whole entry, looked up): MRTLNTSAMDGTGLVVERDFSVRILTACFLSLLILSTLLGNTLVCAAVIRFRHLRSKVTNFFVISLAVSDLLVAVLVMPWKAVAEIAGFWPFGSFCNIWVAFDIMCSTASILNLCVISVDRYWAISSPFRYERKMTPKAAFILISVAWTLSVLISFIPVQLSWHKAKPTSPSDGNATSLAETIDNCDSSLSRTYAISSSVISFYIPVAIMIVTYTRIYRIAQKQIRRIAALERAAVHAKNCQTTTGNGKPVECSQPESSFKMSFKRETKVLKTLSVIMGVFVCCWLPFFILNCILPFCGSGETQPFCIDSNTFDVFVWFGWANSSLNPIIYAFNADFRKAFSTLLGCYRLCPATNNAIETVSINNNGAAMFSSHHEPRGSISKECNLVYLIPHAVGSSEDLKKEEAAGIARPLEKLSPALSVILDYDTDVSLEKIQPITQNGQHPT
Chain of human Dopamine Receptor D2 (DRD2), DRD2 (gene 1813) (P14416 whole entry, looked up): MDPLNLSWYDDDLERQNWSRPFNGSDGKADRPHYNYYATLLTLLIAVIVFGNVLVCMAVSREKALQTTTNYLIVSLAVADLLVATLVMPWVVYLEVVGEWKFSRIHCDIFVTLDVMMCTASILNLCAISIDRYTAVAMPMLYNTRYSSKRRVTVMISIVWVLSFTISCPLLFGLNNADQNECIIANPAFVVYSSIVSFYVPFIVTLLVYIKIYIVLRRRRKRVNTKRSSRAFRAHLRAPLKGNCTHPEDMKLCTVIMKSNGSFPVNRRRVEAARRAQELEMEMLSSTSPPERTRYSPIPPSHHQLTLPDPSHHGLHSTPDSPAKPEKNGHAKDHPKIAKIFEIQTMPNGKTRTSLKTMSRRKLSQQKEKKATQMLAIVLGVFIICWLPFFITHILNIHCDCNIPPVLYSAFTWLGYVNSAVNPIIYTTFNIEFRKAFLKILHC
Chain of Muscarinic acetylcholine receptor M5 (Homo sapiens) (P08912 whole entry, looked up): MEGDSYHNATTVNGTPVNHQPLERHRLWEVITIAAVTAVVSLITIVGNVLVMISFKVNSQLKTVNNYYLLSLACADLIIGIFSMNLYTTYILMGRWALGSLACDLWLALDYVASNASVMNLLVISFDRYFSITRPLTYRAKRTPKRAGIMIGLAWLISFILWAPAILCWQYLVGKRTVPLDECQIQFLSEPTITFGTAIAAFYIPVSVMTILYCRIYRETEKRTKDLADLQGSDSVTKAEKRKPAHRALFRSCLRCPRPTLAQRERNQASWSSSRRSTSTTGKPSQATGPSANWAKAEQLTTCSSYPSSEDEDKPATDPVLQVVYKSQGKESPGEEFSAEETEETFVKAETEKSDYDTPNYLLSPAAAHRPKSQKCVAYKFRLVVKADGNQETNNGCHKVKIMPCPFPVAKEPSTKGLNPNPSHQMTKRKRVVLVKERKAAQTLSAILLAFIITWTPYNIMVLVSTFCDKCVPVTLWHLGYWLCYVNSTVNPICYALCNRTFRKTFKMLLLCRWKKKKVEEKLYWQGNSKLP
Chain of human Leukotriene B4 Receptor 1 (LTB4-BLT1), LTB4R (gene 1241) (Q15722 whole entry, looked up): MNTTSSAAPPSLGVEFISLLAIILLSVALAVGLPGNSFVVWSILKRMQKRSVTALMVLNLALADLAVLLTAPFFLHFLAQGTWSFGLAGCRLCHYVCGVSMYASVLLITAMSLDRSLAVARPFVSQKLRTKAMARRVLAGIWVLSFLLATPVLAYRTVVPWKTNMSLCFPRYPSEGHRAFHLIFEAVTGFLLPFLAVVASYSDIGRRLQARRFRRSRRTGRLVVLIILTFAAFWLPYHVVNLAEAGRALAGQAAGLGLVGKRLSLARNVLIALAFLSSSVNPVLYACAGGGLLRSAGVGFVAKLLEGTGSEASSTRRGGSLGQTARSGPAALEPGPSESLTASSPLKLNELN

Regarding `Cc1ccccc1Cl`, in test [1], the call was inactive.

With `Cc1c(C(=O)O)c(O)cc2c1C(=O)c1c(O)c([C@@H]3O[C@H](CO)[C@@H](O)[C@H](O)[C@H]3O)c(O)c(O)c1C2=O`, the outcome in [2], in [3] and in test [4] was inactive.

Consider `CC1(C)CC(N=C=O)CC(C)(CN=C=O)C1` (stereo not given), for which the call in [5] and in [6] was inactive. Further, the AC50 is 0.367 µM (active) in [3] and 2.94 µM (active) in test [4].

Take `Nc1ccc(S(=O)(=O)c2ccc(N)cc2)cc1`: the result in [7] was inactive.

With `CNC(=O)[C@H]1O[C@@H](n2cnc3c(NCc4cc(Cl)ccc4OCc4cc(C)no4)ncnc32)[C@H](O)[C@@H]1N`, in test [5], the compound was called inactive.

As for `COc1cc(-c2nc(NC(=O)c3cc4cc(C)cc(C)c4n3CC(=O)O)sc2CCC2CCCCC2)c(OC)cc1Cl`, in test [8], the AC50 was 15.9 µM (active).

Turning to `CCCc1cc(=O)[nH]c(=S)[nH]1`, the compound was classed as inactive in [8].

For the compound `CCCCc1ccc2c(n1)[C@@H](c1ccc(OC)cc1C[C@H](C)C(=O)O)[C@H](C(=O)O)[C@H]2c1ccc2c(c1)OCO2`, the AC50 in test [9] was 0.00472 µM (active); in [10], 0.00361 µM (active).

Take `CC(=O)OC/C=C(\C)CCC=C(C)C`: in [11], the compound was classed as inactive.

In the case of `CC1=C(/C=C/C(C)=C/C=C/C(C)=C/CO)C(C)(C)CCC1`, the result in test [6] and in test [8] was inactive.

With `O=c1c(O)c(-c2ccc(O)c(O)c2)oc2cc(O)cc(O)c12`, the compound was called inactive in test [12].

For the compound `CCOC(=O)CCC(=O)OCC`, the compound was called inactive in test [5], in [13], in test [12], in test [14], in [15] and in [3]. Further, the call in test [11] and in test [8] was inactive. In addition, the AC50 in test [16] was 25 µM (active).

Take `Nc1nc(N)c2nc(CNc3ccc(C(=O)N[C@@H](CCC(=O)O)C(=O)O)cc3)cnc2n1`: the outcome in test [12] and in test [11] was inactive. Also, the AC50 in test [14] was 18.3 µM (active); in [6] it was 38.9 µM (active); in test [3], 40.7 µM (active).

With `COc1cc(S(=O)(=O)O)c(C)cc1N=Nc1c(O)ccc2cc(S(=O)(=O)O)ccc12`, the AC50 in test [5] was 13.9 µM (active); in test [12], 38.7 µM (active); in test [14], 11.4 µM (active); in test [6], 35.3 µM (active); in [3], 36.1 µM (active); in test [17], 31.4 µM (active). Further, the call in [2] and in [4] was inactive.

With `Cc1ccc(Cl)cc1`, the outcome in test [11] was inactive.

`CCCCC(CC)COC(=O)CC(C(=O)OCC(CC)CCCC)S(=O)(=O)O` (stereo not given): the AC50 is 6.35 µM (active) in test [7]; 7.47 µM (active) in [5]; 14.6 µM (active) in [13]; 17.7 µM (active) in test [18]; 10.5 µM (active) in test [12]; 16.5 µM (active) in test [14]. Moreover, the AC50 was 35.5 µM (active) in test [15]; 7.29 µM (active) in test [6]; 34.6 µM (active) in test [19]; 25 µM (active) in test [16]; 39.4 µM (active) in test [2]; 37.6 µM (active) in [4]. The AC50 in [17] is 18 µM (active); in [8], 35.7 µM (active).
